NS1 inh: influenza NS1 inhibition; Potency, µM (doses to about 46.1 µM), inactives show top-dose activity, positive = more growth; hit rate 0.4% among 270,000; calls by dose curve; also: potency is read from the fitted curve at half-maximal effect; actives are rising curves; nearly all actives have a fitted effect of over 50% in size
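S. cerevisiae expressing influenza A NS1, grown in glucose, washed, then diluted 1:100 into pH 6.0 -URA galactose medium with 23 nl compound. Growth recovery read as OD600; NS1-free strain serves as control.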
AMA1 RON2 block: AMA1-RON2 (P. falciparum) interaction inhibition; AlphaScreen AMA1-biotinylated RON2 peptide binding; Potency, µM (highest dose often 58.2 µM), without a hit: at the top dose activity change, negative = inhibition, hits mostly inhibitors; hit rate 0.2% among 360,000; AID 720542;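 also: potency is read from the fitted curve at half-maximal effect; 0% = vehicle wells and -100% = peptide control; nearly all actives have a fitted effect of over 45% in size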
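AMA1 (3D7) with his tag at 25 nM final met compounds first, then biotinylated RON2 peptide at 25 nM; detection used donor plus acceptor beads, 10 µg/mL apiece, read by AlphaScreen after 30 min at room temperature.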
HCV inhibitor: HCV inhibition; Huh7.5.1 HCVcc-Cre infection, luciferase reporter, 44 h; Potency, µM (series often up to 41.8 µM), for the others: at the highest dose activity change, negative = inhibition, hits mostly inhibitors; hit rate 3.4% among 340,000; AID 651820; also: potency is read from the fitted curve at half-maximal effect; % is scaled to controls: 0 for no effect and ±100 for the full control effect
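Reporter virus HCVcc-Cre (~0.5 moi) infects cells exposed to compound; seeding density 1,000 cells/well with 4 h settling beforehand. Luminescence, 15 sec read, taken 44 h post-infection following a 15 min RT substrate incubation.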
Pf growth 96h: inhibits malaria parasite growth, 96 h | P. falciparum luciferase reporter growth, 96 h | Potency, µM (top dose mostly 28.7 µM), inactives show at the highest dose activity change, negative = inhibition, hits mostly inhibitors | hit rate 6.9% among 320,000 | AID 504834; also: potency is read from the fitted curve at half-maximal effect; % is scaled to controls: 0 for no effect and ±100 for the full control effect
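Luminescence readout: decreased luciferase signal marks inhibited growth of reporter-expressing P. falciparum in infected red cells (2% hematocrit, 0.05% parasitemia final), exposed to compound two generations (96 h, 37 C, 5% CO2).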
Pf growth 48h: inhibits P. falciparum growth in the first generation, 48 h. P. falciparum luciferase growth in erythrocytes, 48 h. Potency, µM (series often up to 28.7 µM), inactives show at the highest dose activity change, negative = inhibition, usual class: inhibitors. hit rate 5.9% among 310,000. AID 504832; also: potency is read from the fitted curve at half-maximal effect; % is scaled to controls: 0 for no effect and ±100 for the full control effect
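Erythrocytes infected with P. falciparum carrying an integrated firefly luciferase reporter (2% hematocrit, 0.1% parasitemia final) were exposed to compounds in RPMI 1640 with 0.5% Albumax at 37 C, 5% CO2. Growth inhibition was scored as reduced luminescence.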
SARS PLpro yeast-1: inhibitors of SARS-CoV papain-like protease in yeast; S. cerevisiae expressing SARS-CoV PLpro, growth rescue; Potency, µM (top dose mostly 32.9 µM), for the others: at the highest dose activity, positive = growth rescue, most hits filed as activators; hit rate 0.19% among 330,000; AID 485353; calls by dose curve; also: potency is read from the fitted curve at half-maximal effect; 0% is about no effect; nearly all actives have a fitted effect of over 55% in size
SARS PLpro yeast-2: Inhibits SARS-CoV PLP in yeast, hit validation | shares compounds with SARS PLpro yeast-1 | yeast expressing SARS-CoV PLpro, growth phenotype rescue | calls only | hit rate 19% among 1,000 | AID 652038; call rule not given here
* marks the source's active call; other numbers are inactive results; i = inactive; ? = inconclusive; . = no result given; + = active, no number; [ ] = dose if it differs, or a comment. In the library only some 12% were active in any assay of this set; here they are far more common. Unless noted, calls follow the shape of the dose curve; as a rule, active = well fitted curve in the direction sought with a large enough effect; inconclusive = small, poorly fitted or top-dose-only effect, or another doubt; inactive = no such curve, though single readings can be large; an effect the other way counts as inactive or inconclusive.

SMILES	NS1 inh	AMA1 RON2 block	HCV inhibitor	Pf growth 96h	Pf growth 48h	SARS PLpro yeast-1	SARS PLpro yeast-2
Oc1ccc2ccccc2c1CN1CC=C(c2ccccc2)CC1	.	-28%	13%	?	?	0%	.
CCCC(=O)NC(c1ccc2c(c1)OCO2)c1cc(Cl)c2cccnc2c1O (stereo unspecified)	20%	33%	1.1µM*	-2%	?	2.8µM*	i
O=c1cc(N2CCCCC2)c(-c2ccccc2)n[nH]1	.	8%	8%	9%	-17%	-4%	.
O=C(N/N=C/c1c(O)n(CCC2=CCCCC2)c(=O)[nH]c1=O)c1ccccc1	5%	27%	4%	?	25%	10µM*	i
COc1ccc(-c2cn(CCC(=O)O)c(-c3ccc(Cl)nc3)n2)cc1	.	11%	18%	53%	15%	?	i
CCCCc1ccc(S(=O)(=O)NC(=O)C2(C)CCN2C(=O)CCc2cccs2)cc1 (stereo unspecified)	.	-5%	.	.	.	.	.
Cc1ccc(NC(=O)/C=C/c2ccc3c(c2)OCO3)nc1	8%	1%	-6%	?	109%	?	i
CC(C)NC(=S)N/N=C/c1cc(Br)ccc1O	-8%	-1%	?	1.7µM*	2.1µM*	?	+
Cc1ccc(C(=O)CNc2ccc(C)c(Cl)c2)cc1	-26%	-5%	0%	-3%	29%	?	?
O=C(Nc1ccc2c(c1)OCO2)C1CCN(C(=O)c2ccc(Br)cc2)CC1	.	0%	1%	?	1%[5.75 µM]	0%	.
Cc1cc(/C=N/NC(N)=S)c(C)n1-c1ccc(Cl)c(Cl)c1	23%	40%	?	12µM*	13µM*	?	i
CC(=O)Nc1ccc(S(=O)(=O)N(C)CC(=O)OCC(=O)NC(C)C23CC4CC(CC(C4)C2)C3)cc1 (stereo unspecified)	-9%	3%	14%	40%	7%	?	i
O=C(CCCn1c(=O)oc2ccccc21)Nc1ccccc1	.	-4%	12%	-5%	-23%	5%	.
CCN(CC)C(=O)CSc1nc2c(sc(=S)n2-c2ccccc2)c(=O)[nH]1	.	-3%	19%	?	20%	0%	.
O=C(Nc1ccc(NC(=O)c2ccco2)cc1)c1ccc2c(c1)OCO2	1%	0%	-14%	-16%	.	?	+
CCN1C(=O)N[C@@H](CCc2ccccc2)[C@@H](C(=O)OC)[C@H]1C	-6%	-1%	-15%	71%	49%	-1%	.
Cn1c(=O)c2c(nc(N/N=C\c3ccccc3C(=O)O)n2C)n(C)c1=O	-3%	.	.	.	.	.	.
COc1ccc(C2=NCC(CSc3nnc(-c4ccc5c(c4)OCO5)o3)S2)cc1 (stereo unspecified)	-67%	3%	?	?	-7%	-10%	.
CCOC(=O)COc1c(Cl)cc(C2NC(=S)NC(c3ccccc3)=C2C(C)=O)cc1OCC (stereo unspecified)	-1%	-3%	-19%	?	?	?	i
COc1cccc(N2CCN(c3nc(C)cc(=O)[nH]3)CC2)c1	21%	0%	7%	0%	3%	1%	.
Cc1ccc2[nH]cc(C(=O)CCl)c2c1	-44%	0%	25µM*	-24%	?	.	i
N=c1ccn2c(n1)O[C@H]1[C@@H](O)[C@@H](CO)O[C@H]12	-5%	.	.	.	.	.	.
CCCCNC(=O)N1CCc2ccccc2C1	-10%	-2%	12%	-16%	8%	3.2µM*	i
Cn1ncc2c(NNC(=O)c3ccc(Cl)cc3Cl)ncnc21	-6%	30%	?	22%	33%	?	i
COc1ccccc1NCC(=O)N/N=C/C=C/c1ccccc1	?	38%	1%	-1%	-6%	?	i
SMILES	NS1 inh	AMA1 RON2 block	HCV inhibitor	Pf growth 96h	Pf growth 48h	SARS PLpro yeast-1	SARS PLpro yeast-2
COCCNC(=S)NC(=O)CC12CC3CC(CC(C3)C1)C2	0%	-13%	-27%	12%	?	?	+
CC1(C)OC(=O)C2=C(C[C@@H](CCC(F)(F)F)O[C@H]2c2ccc(F)cc2)O1	.	-1%	.	.	.	.	.
O=C(Nc1cc(Cl)cc(Cl)c1)C(NCCO)c1ccccc1 (stereo unspecified)	-3%	-22%	17%	66%	31%	?	i
O=C(Nc1nc(-c2ccccc2)cs1)c1ccc2c(=O)n3c(nc2c1)CCCCC3	?	-7%	2.5µM*	?	2%	?	i
Cc1cccc(NC(=O)NCC(c2cccnc2)N2CCOCC2)c1 (stereo unspecified)	0%	7%	-6%	?	-3%	18µM*	i
CCCC(=O)NC(c1ccc(C)cc1)c1ccc2cccnc2c1O (stereo unspecified)	-144%	-20%	3.5µM*	32%	3.7µM*	?	+
CCCCC(=O)NC(c1ccc(N(CC)CC)cc1)c1ccc2cccnc2c1O (stereo unspecified)	-88%	27%	1.4µM*	11%	?	4µM*	?
Cc1cccc(NC(=O)c2ccc(NS(=O)(=O)c3cccc4cccnc34)cc2)c1	.	32%	?	.	.	.	.
C/C(=N\NC(=S)NC1CCCCC1)c1ccc(C#N)cc1	11%	51%	8%	0%	-6%	16µM*	+
CCOC(=O)N1CCN(C(=O)CSCC(=O)Nc2nc(-c3ccc(Cl)s3)cs2)CC1	-13%	-4%	11µM*	?	?	13µM*	?
C[n+]1ccccc1/C=C/c1ccc(C#N)cc1	-1%	-1%	17%	?	15%	-2%	.
COc1ccc(NC(=S)N2C3CCC2CC(NC(=O)NC24CC5CC(CC(C5)C2)C4)C3)c(OC)c1 (stereo unspecified)	29%	29%	-18%	?	?	-5%	.
O=S(=O)(c1ccc(-c2csc(=Nc3ccccc3)n2CCCN2CCOCC2)cc1)N1CCOCC1	-57%	-24%	-29%	-18%	?	-3%	.
CCOC1=C2CN(S(=O)(=O)c3ccc(C)cc3)[C@H](c3ccccc3)C[C@@H]2N(S(=O)(=O)c2ccc(C)cc2)[C@H](c2cccs2)C1	.	2%	.	.	.	.	.
O=C(CSc1nc2nn(-c3ccccc3)c(=O)c-2c2n1CCCCC2)c1ccc(O)c(O)c1	.	-15%[11.6 µM]	?	?	9.3µM*	7.1µM*	i
O=c1cccc2n1CC1CC2CN(Cc2ccc3c(c2)OCO3)C1 (stereo unspecified)	-2%	17%	-6%	-18%	.	?	?
